These results are taken from PubChem BioAssay (NCI).

About 83,000 compounds went through this panel and 20% of them were active in at least one assay; those are over-represented in the sample as a whole.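 Results are percent growth after 48 hours of single-concentration exposure. 100 means growth as in untreated cells, lower positive values show inhibition; negative values down to -100 show cell death.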 Unmarked numbers belong to inactive results. Activity calls are given as the source filed them. Rule for the calls: active = growth percent below 10; inactive = the rest.

For the assay, the system named is MDA-MB-468 breast. Nature of the assay: NCI-60 one-dose screen, 48 h (100 = growth as untreated, 0 = no growth, -100 = all killed). To be noted: 10 µM unless noted.
For `CN(C)CCCNC(=O)c1cncnc1Nc1ccc(OCc2cccc(F)c2)c(Cl)c1`, the growth was -7.83% (active).

As to `CC(=O)N1CCN(CCNC(=O)n2cc(-c3ccncc3)c(-c3ccc(O)c(Cl)c3)n2)CC1`, the growth was 112%.

Turning to `CCOC(=O)c1cocc1C(=O)O`, the growth was 103%.

For `CCN1C(=O)N(CC)C2C1NN=c1s/c(=C\c3ccc(F)cc3)c(=O)n12` (stereo not drawn), the growth is 11.9%.

Regarding `O=C(CCCCCCN1CC(=O)N2[C@@H](c3ccc(Cl)s3)c3[nH]c4ccccc4c3C[C@H]2C1=O)NO`, the growth was 30.7%.

Take `COc1ccc(C(O)c2cc3c(N)c(C(=O)Nc4ccccc4)sc3nc2C)cc1` (stereo not drawn): the growth is 9.92% (active).

Turning to `COc1ccc(Cn2cc(COc3ccc4c5ccnc(C)c5n(CCCc5ccccc5)c4c3)nn2)cc1`, the growth is 62.5%.

Consider `Cc1ccc(/C=C2\CN(C(=O)OC(C)(C)C)C/C(=C\c3ccc(C)cc3)C2=O)cc1`, for which the growth is 56.2%.

Regarding `O=C1Cc2ccccc2C(=O)O1`, the growth is 112%.

On to `CC(C)(C)[Si](C)(C)OC1[C@@H](O[Si](C)(C)C(C)(C)C)[C@@H](CNC(=O)NC(=O)NC(=O)CCl)O[C@H]1n1cnc2c(NC(=O)Nc3ccccc3)ncnc21` (stereo partly drawn), for which the growth is 106%.

On to `Cc1nc2sccn2c1-c1csc(Nc2cccc(Cl)c2C)n1`, for which the growth is -13% (active).

In the case of `CNCCN(C)c1ccc(Nc2cc(NC3CC3)n3ncc(C#N)c3n2)cc1NC(C)=O`, the growth is -54.5% (active).

Consider `O=C1Nc2ccccc2/C1=N/N=C/c1c[nH]c2ccccc12`, for which the growth is 84.8%.

In the case of `CC(=O)OC[C@H]1O[C@@H](n2c(=O)cc(N)[nH]c2=O)C(OC(C)=O)[C@@H]1OC(C)=O` (stereo partly drawn), the growth is 98.8%.

Consider `CNC(=O)c1cn2c3c(c(N4CCN(C)CC4)c(F)cc3c1=O)OC[C@@H]2C`, for which the growth was 97.7%.

In the case of `COc1ccc(CNC(=O)C(=O)[C@H](Cc2ccccc2)NC(=O)c2[nH]c3ccccc3c(=O)c2C)cc1`, the growth is 98.4%.

For `O=C1c2ccccc2C(=O)c2c1ccc1[nH]c(-c3cccs3)nc21`, the growth was 99.6%.

With `c1ccc(CCNc2ncnc3[nH]ncc23)cc1`, the growth was 70.9%.

For the molecule `ON=C(C1CCCCC1)C1CCCCC1`, the growth is 105%.

In the case of `CNc1nc(NC2CCCC2)nc(Sc2ccc(OC)cc2)n1`, the growth is 42.5% [100 µM].

Consider `C#CC(F)(F)[C@]1(O)CC[C@H]2[C@@H]3CCC4=CC(=O)CCC4=C3[C@@H](c3ccc(C(C)=O)cc3)C[C@@]21C`, for which the growth is 81.3%.

For `N#CC(C#N)N=Nc1ccc(Br)cc1`, the growth was 0.0168% (active).

As to `CCn1nc(-c2ccccn2)c2cccnc2c1=S`, the growth is 48.8%.

For `COc1cc(/C=C/c2cc(/C=C/c3ccc(O)c(OC)c3)n(C(=O)c3ccc(Cl)cc3)n2)ccc1O`, the growth is 1.45% (active).

In the case of `CN(C)c1ccc2nc3ccc(=[N+](C)C)c([N+](=O)[O-])c-3sc2c1`, the growth was 0.864% (active).

`COc1cc(C2CC(=O)Nc3c2c(C)nn3-c2nc3ccccc3[nH]2)cc2c1OCC(=O)N2` (stereo not drawn): the growth was 57.1%.

On to `Cc1cc(C(=O)c2ccccc2)c(C)c2c1[nH]c1ccc(Cl)cc12`, for which the growth is -7.26% (active).

`C=C(C)C1CCC(=C)C2CCC3(C)OC12/C=C(/COC(C)=O)CCC3O` (stereo not drawn): the growth was 115%.
